Only some compounds are listed: those with a hit (about 19% of all), similar ones and a draw of the others.
TDP1 cell CPT – growth inhibition of DT40 Tdp1-/-;hTDP1 cells with camptothecin (screen for TDP1 inhibitors); actives 12% (n = 420,000); Potency, µM (series often up to 46.2 µM), most hits filed as inhibitors; chicken DT40 Tdp1-/-;hTDP1 cells + 20 nM CPT, ATP luminescence, 48 h; AID 686979; further: nearly all actives have a fitted effect of over 55% in size
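Cell growth measured by CellTiter-Glo luminescence after a minimum 48 h, 37 C compound exposure with 20 nM CPT in Tdp1-knockout DT40 cells stably expressing hTDP1, seeded 400/well; qHTS titration format.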
IL-1B inflam inh – inflammasome signaling inhibition, IL-1 beta readout | activity change, % at 57.5 µM | actives 4.7% (n = 360,000) | THP-1 LPS/ATP IL-1B secretion, AlphaLISA, 16 h; hits give low values; in the data active means activity change below about -50%; inconclusive means mostly about -30% to -49%
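THP-1 cells pretreated 1 hr with compounds (up to 57.5 uM final), then stimulated with LPS (250 ng/mL final) plus ATP (1.25 mM final); secreted IL-1B measured by AlphaLISA after 16 hr, decreased signal indicating inhibition.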
HT1080 IDH1KD tx – kills HT-1080 cells with IDH1 knockdown. AID 686971. Potency, µM (highest dose often 46.1 µM), actives largely listed as cytotoxic. HT-1080 IDH1 knockdown viability, ATP luminescence, 48 h. actives 2% (n = 360,000)
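Assay cells: HT-1080 with IDH1 knockdown, 750 per well, RPMI/5% FBS. Exposure: 48 h at 37 °C following 2 h pre-incubation. Read: CellTiter-Glo luminescence; fitted concentration-response, curve class assigned.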
HT1080-NT tox – kills 2HG-producing HT-1080-NT fibrosarcoma cells | Potency, µM (titrated, usually from 46.1 µM), actives largely listed as cytotoxic | AID 686970 | HT-1080-NT fibrosarcoma viability, CellTiter-Glo ATP luminescence, 48 h | actives 1.6% (n = 360,000);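 further: NT is the 2HG producing partner of a matched IDH1 knockdown line; nearly all actives have a fitted effect of over 55% in size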
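750 cells/well, RPMI + 5% FBS; 2 h settle, compound pin-transfer, 48 h at 37 degrees C. CellTiter-Glo 10 min RT, luminescence. Normalized to DMSO and media-only wells.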
DT40 TDP1 no CPT – qHTS for Inhibitors of human tyrosyl-DNA phosphodiesterase 1 (TDP1): qHTS in cells in absence of CPT. Potency, µM (top dose mostly 46.2 µM), hits mostly inhibitors. actives 15% (n = 420,000). AID 686978, 2013. DT40 Tdp1-/- hTDP1 cells, no CPT, ATP luminescence, 48 h; further: nearly all actives have a fitted effect of over 55% in size
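Compound effects on proliferation are scored in DT40 Tdp1-/-;hTDP1 cells in the absence of CPT. ATP levels (CellTiter-Glo luminescence) are recorded after a ≥48 hr, 37 °C incubation.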
ELG1 repair inh – inhibitors of ELG1-dependent DNA repair in HEK293T cells; HEK293T ELG1-luciferase reporter, luminescence, 16 h; DNA damage induced by 5-fluorouridine; Potency, µM (series often up to 46.1 µM), hits mostly inhibitors; actives 2.3% (n = 330,000); further: nearly all actives have a fitted effect of over 55% in size
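Luminescence from the luciferase reporter, measured 30 min after ONE-Glo reagent at room temperature, was the read-out. Beforehand, 2,000 cells per well were exposed for 16 hr at 37 °C to 5-fluorouridine together with compound or vehicle.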
Numbers stand for hits; 0 = inactive; ? = inconclusive; - = not tested or not shown; [ ] = another dose, or the depositor's remark. Unless noted, the call rests on the fitted dose curve; in most records, active means well fitted curve in the direction sought with a large enough effect; inconclusive means small, poorly fitted or top-dose-only effect, or another doubt; inactive means no such curve, though single readings can be large; an effect the other way counts as inactive or inconclusive.

SMILES	TDP1 cell CPT	IL-1B inflam inh	HT1080 IDH1KD tx	HT1080-NT tox	DT40 TDP1 no CPT	ELG1 repair inh
CCC1CN(CC(=O)N(C)Cc2nc3ccccc3[nH]2)Cc2cc(OC)ccc2O1 (stereo not given)	0[9.04 µM]	-	-	-	0	-
c1ccc(N2CCN(c3cccc(-c4cc5ccccc5s4)n3)CC2)nc1	0	0	0	0	0	-
Cc1ccc(C)c(C2NC(=O)c3ccccc3N2)c1 (stereo not given)	0.73µM	0	2.3µM	?	0.58µM	0
CCOc1cc(/C=N/Nc2nncc(-c3ccccc3)n2)ccc1O	?	0	0	?	?	?
CN(CC(=O)NCc1cccs1)CC(=O)Nc1ccccc1Cl	0	0	0	0	0	-
O=C(CSC1=Nc2ccccc2C2=NC(CCC(=O)NC3CCCCC3)C(=O)N12)Nc1cccc(C(F)(F)F)c1 (stereo not given)	?	-	-	-	23µM	-
Cc1cc(C)c(C(=O)/C=C/c2ccc3c(c2)OCO3)c(=O)[nH]1	?	-91	0	0	?	?
CCOCCn1ccc2c(OCC(=O)Nc3ccc(OC(F)(F)F)cc3)cccc2c1=O	0	-	-	-	?	-
Cc1ccc(C(=O)/C=C/c2ccccc2)o1	?	?	0	0	15µM	?
NC(=O)NC(CC(=O)OCC(=O)Nc1nnc(-c2ccccc2)o1)c1ccc(Cl)cc1 (stereo not given)	0	0	0	0	0	-
CC1(C)CC(=O)C(C(C2=C(O)CC(C)(C)CC2=O)c2ccc(Br)s2)C(=O)C1 (stereo not given)	13µM	-95.9	?	0	7.31µM	0
COc1cccc(C(=O)CC2(O)C(=O)N(Cc3ccccc3)c3ccccc32)c1 (stereo not given)	6.5µM	-	-	-	6.5µM	-
CC(C)c1ccccc1NC(=O)c1cccc(NC(=O)c2ccccc2)c1	16µM	0	0	0	?	?
CC(C)n1c(SCC(=O)Nc2nc3ccccc3s2)nc2c1c(=O)n(C)c(=O)n2C	16.4µM	-52.1	0	0	20.6µM	-
CC(C)(C)OC[C@H](NC(=O)c1[nH]cnc1C(=O)Nc1ccccc1F)C(=O)OC(C)(C)C	21µM	0	?	?	21µM	-
COc1ccccc1CN1CCCC2(CCN(S(C)(=O)=O)CC2)C1	0	-	-	-	0	-
CC(C)NS(=O)(=O)c1ccc(CCC(=O)Nc2cc(Cl)ccc2Oc2ccccc2)cc1	23µM	0	0	0	23µM	?
N#CC1=C(N)Oc2n[nH]c(-c3cccnc3)c2C1c1ccc([N+](=O)[O-])o1 (stereo not given)	3.66µM	-97.1	?	?	2.91µM	0
CCC(=O)Nc1ccc2nc(SCc3ccccc3)sc2c1	?	-	-	-	13µM	-
CC(=O)N(Cc1ccccc1C)c1cccc(C)c1C	0	0	0	0	0	0
Cc1cc[n+](CC2OCc3ccccc3CO2)cc1	?	0	0	?	18µM	0
O=C(NCCc1ccc(O)cc1)c1[nH]c(C(F)(F)F)nc1-c1ccccc1	?	0	0	0	0	-
CCC1CN(C(=O)N2CCC(C(=O)NCc3ccc(OC)cc3OC)CC2)c2cc(C)ccc2O1 (stereo not given)	?	-	-	-	18µM	-
Clc1ccc2c(c1)-c1ccccc1C1=NCCN12	0	-103.5	18.4µM	?	1.64µM	-
O=C(Nc1ccc(N2CCCC2)c(Cl)c1)c1ccc([N+](=O)[O-])o1	8.2µM	-109	5.8µM	5.8µM	18µM	?
SMILES	TDP1 cell CPT	IL-1B inflam inh	HT1080 IDH1KD tx	HT1080-NT tox	DT40 TDP1 no CPT	ELG1 repair inh
O=C(COc1ccccc1-c1nc(-c2ccccc2)no1)Nc1ccc([N+](=O)[O-])cc1	0	-	-	-	0	-
O=C1CCCC2=C1C(c1ccc(Cl)cc1)n1c(s/c(=C\c3ccc4ccncc4c3)c1=O)=N2 (stereo not given)	?	0	0	0	21µM	0
CCc1oc(C(=O)O)cc1CN(CC)CC	0	0	0	0	0	-
N#CCSc1nccc(/C=C/c2ccccc2)n1	0	-92	0	0	0	?
Cc1ccc2nc(Cl)c3cc(C(=O)NC4CCCCC4)sc3c2c1	0	-	-	-	0	-
CNC(=O)c1c(NC(=O)c2ccc(S(=O)(=O)N3CCCCC3)cc2)sc2c1CCN(C(C)C)C2	?	0	0	0	?	?
CCOc1ccc(N(CC(=O)Nc2ccc(OC)cc2OC)S(=O)(=O)c2c(C)[nH]c(=O)[nH]c2=O)cc1	0	0	0	0	0	0
COCOCCn1cc(CN2CCS(=O)(=O)N(Cc3ccc(-c4ccccc4)cc3)C(C(C)C)C2=O)nn1 (stereo not given)	?	0	0	0	23µM	-
COc1cccc(O)c1CN1CCC(n2nccc2NC(=O)c2ccc3c(c2)OCO3)CC1	0	0	0	0	0	0
Cc1cccc(CN2CCCC(C(=O)Nc3ccccc3Oc3cccnc3)C2)c1 (stereo not given)	?	-56	0	0	?	0
CCc1ccc(C(O)c2ncc(-c3cccc4ccccc34)[nH]2)cc1 (stereo not given)	?	0	?	?	16.4µM	-
O=S(=O)(c1ccccc1)C1CC1(c1ccccc1)c1ccccc1 (stereo not given)	?	0	0	0	?	-
CCOC(=O)c1c(NC(=O)Cn2nnc3ccccc32)sc2c1CCC(C)C2 (stereo not given)	23µM	0	0[9.24 µM]	0	23µM	?
COC(=O)c1ccc(NC(=O)C(=O)NCCc2csc(-c3ccc(F)cc3)n2)cc1	0	-	-	-	0	-
COc1ccc(C2=NN(C(=O)CSc3nc4ccccc4s3)C(c3ccc(F)cc3)C2)cc1 (stereo not given)	21µM	0	0	0	?	0
CCN(CC(=O)NCc1cccs1)C(=O)c1ccccc1Cl	0	0	0	0	0	0
